PostGolgi ctrl – yeast control strain growth, post-Golgi counter-screen; actives 5% (n = 98,000); AID 738; inhibition, % at 10 µM; efflux-deficient yeast background strain, growth absorbance A615, 16 h
Measles CPE – protection of cells from measles virus; Measles virus-infected cells, CPE protection, absorbance; protection (pct of control), % at 4 µM; actives 1.5% (n = 140,000); AID 841; in the data active = protection mostly above about 24%, no sharp cut-off; inactive = mostly below about 26%
MT1-MMP txn act – MT1-MMP promoter transcription activation; HT1080 MT1-MMP promoter luciferase reporter, luminescence, overnight; stronger effect = higher value; AID 750; actives 0.16% (n = 86,000); activation factor at 10 µM;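 active = activation factor of at least 2 for MT1-MMP transcription at 10 µM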
PostGolgi yeast – growth inhibition of a yeast mutant, post-Golgi transport screen; post-Golgi transport phenotypic cell assay; inhibition, % at 10 µM; actives 0.9% (n = 98,000);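 also: yeast cells grown in 1536-well plates; yeast grown about 18 h at 30C before absorbance read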
Large screens that a line does not name were inactive. Most compounds without a hit are left out; they make up all but 5.3% or so of the library. Rule as the data show it, unless noted: active = inhibition above about 30%; inactive = the rest.

O=C(CSC(=S)N1CCCCC1)Nc1nc(-c2ccccc2)c(-c2ccccc2)o1	none (no result: MT1-MMP txn act)
Oc1ccccc1-c1cc(-c2ccco2)[nH]n1	PostGolgi ctrl 30, MT1-MMP txn act 2.1
C=CCn1c(NCc2cc(C)ccc2O)nc2ccccc21	none
O=C(COC(=O)c1ccc(Br)o1)Nc1cccc(S(=O)(=O)N2CCCCCC2)c1	Measles CPE 34 (no result: MT1-MMP txn act)
COc1ccc(SCc2noc(C(=O)NC(C)C)c2C(=O)O)cc1	none (no result: MT1-MMP txn act)
O=C(CCSc1ccccc1)NCc1cccnc1	none (no result: PostGolgi ctrl, MT1-MMP txn act, PostGolgi yeast)
O=S(=O)(c1ccccc1)c1cnn(-c2ccccc2)c1-c1ccc(Cl)cc1	PostGolgi ctrl 39 (no result: MT1-MMP txn act)
CCOC(=O)C1(C(F)(F)F)N=C(c2cccnc2)OC(N2CCCCC2)=N1 (configuration not stated)	none (no result: PostGolgi ctrl, MT1-MMP txn act, PostGolgi yeast)
COc1ccc(C2C3=C(CCCC3=O)Nc3nc(SCc4ccccc4)nn32)cc1OC (configuration not stated)	none
COCCn1cnc2c1c(=O)n(CC(=O)OCC(=O)NCC(F)(F)F)c(=O)n2Cc1ccccc1	none (no result: PostGolgi ctrl, MT1-MMP txn act, PostGolgi yeast)
CC(C)Oc1ccc(/C(O)=C2/C(=O)C(=O)N(CCN(C)C)C2c2ccco2)cc1 (configuration not stated)	PostGolgi yeast 41
O=C(Nc1cccc(-c2cn3ccsc3n2)c1)c1ccccc1	none
COCCn1nnnc1C(C(C)C)N1CCOCC1 (configuration not stated)	PostGolgi ctrl 40
CCOC(=O)C(C)n1nc(/C=C/c2ccccc2)ccc1=O (configuration not stated)	Measles CPE 88 (no result: MT1-MMP txn act)
Brc1ccc(-c2cn3c(n2)CCc2ccc4cccnc4c2-3)cc1	PostGolgi ctrl 59, PostGolgi yeast 52
CCOC(=O)c1sc(NC(=O)CSc2nc(C)cc(C)n2)c(C#N)c1C	none
CC1CCN(S(=O)(=O)c2ccc(NC(=O)Cc3ccccc3)cc2)CC1	PostGolgi ctrl 39
CCOC(=O)Cn1nc(-c2ccccc2)ccc1=O	none
O=C(Cn1cnc2c(nnn2Cc2ccc(Cl)cc2)c1=O)NCC1CCCO1 (configuration not stated)	Measles CPE 48
Cc1ccc(-n2nc3c(Cl)nnc(C)c3c2C)cc1	none (no result: PostGolgi ctrl, MT1-MMP txn act, PostGolgi yeast)
O=C(Nc1ccccc1)Nc1ccc(S(=O)(=O)N2CCCCC2)cc1	PostGolgi ctrl 30
COc1ccc(-c2nc3c4ccccc4[nH]c(=O)n3n2)cc1	none
C=CCn1c(SCC(=O)c2[nH]c(C)c(C(=O)OCC)c2C)nc2scc(-c3ccc(OC)cc3)c2c1=O	none (no result: PostGolgi ctrl, MT1-MMP txn act, PostGolgi yeast)
CCOC(=O)N1CCC(NC(=O)c2cc(C(=O)NCc3cccc(Cl)c3)ccc2CO)CC1	Measles CPE 39
Cc1nn(-c2ccccc2)c2sc(C(=O)N3CCCCC3)cc12	none
CCC(=O)N(Cc1cc2c(C)cc(C)cc2[nH]c1=O)C1CCCCC1	PostGolgi ctrl 47
COc1cc(OC)cc(C(=O)N2c3ccc(F)cc3CCC2C)c1 (configuration not stated)	PostGolgi ctrl 32
CCCCOC(=O)Nc1cc(Cl)ccc1C	none
O=[N+]([O-])c1cc(-c2nnc(C34CC5CC(CC(C5)C3)C4)o2)cc([N+](=O)[O-])c1	PostGolgi ctrl 47 (no result: MT1-MMP txn act)
c1csc(CCNc2ncnc3sc4c(c23)CCC4)c1	PostGolgi ctrl 82 (no result: MT1-MMP txn act)
CCC(C)(C)n1nnnc1C(c1cc2cc3c(cc2[nH]c1=O)OCO3)N1CCN(C)CC1 (configuration not stated)	PostGolgi yeast 30
COc1ccc(S(=O)(=O)N2CCN(c3cccc(C)c3C)CC2)cc1	PostGolgi ctrl 35
N#Cc1c(NC(=O)COC(=O)c2ccc(F)cc2)sc2c1CCC2	PostGolgi ctrl 37 (no result: MT1-MMP txn act)
COC(=O)c1[nH]c2cc(OC)ccc2c1NC(=O)CN1CCN(c2cccc(C)c2)C(C)C1 (configuration not stated)	PostGolgi ctrl 37
O=Nc1c(O)n(Cc2ccc(Cl)cc2Cl)c2ccccc12	PostGolgi ctrl 65, PostGolgi yeast 34 (no result: MT1-MMP txn act)
CNC(=O)/C(C#N)=C/c1c(N(Cc2ccccc2)Cc2ccccc2)nc2ccccn2c1=O	none (no result: PostGolgi ctrl, MT1-MMP txn act, PostGolgi yeast)
CN(C)CCCC(=O)c1ccc2c(c1)OCO2	Measles CPE 35
COC(=O)[C@@H]1C[C@@H]2CC[C@@H](O)C[C@@H]2N1CC1CCCCC1	none (no result: PostGolgi ctrl, Measles CPE, PostGolgi yeast)
Cn1c(NCCCO)nc2c(c1=O)C1(CCCCC1)Cc1ccccc1-2	PostGolgi ctrl 36
CCC(C)(C)n1nnnc1C(c1cc2cc(C)cc(C)c2[nH]c1=O)N1CCN(Cc2ccc3c(c2)OCO3)CC1 (configuration not stated)	PostGolgi ctrl 37
CCOC(=O)CN1C(=O)c2ccccc2C1=O	none
CCOC(=O)n1c(=O)n(Cc2ccccc2Cl)c2ccccc21	PostGolgi ctrl 47 (no result: MT1-MMP txn act)
Nc1ccccc1C#CCCCCO	none (no result: PostGolgi ctrl, PostGolgi yeast)
Clc1cccc(NCc2nnc(SCc3ccccc3)o2)c1	none
